# Laboratory results taken from PubChem BioAssay AID1851 (National Center for Advancing Translational Sciences (NCATS), 2009).
# Hit rate of the full screen: of about 16,000 compounds, about 5,100 (32%) were called active. Inconclusive results (about 25%) are left out. The list shows a part of the results. A number with no mark means an inactive call. Calls come from the whole dose curve; as a rule, active = well fitted curve in the direction sought with a large enough effect; inconclusive = small, poorly fitted or top-dose-only effect, or effect the other way; inactive = no such curve, though single readings can be large or run the other way.
# Molecular target: Cytochrome P450 3A4 (Homo sapiens) (UniProt P08684)
# Experiment: Cytochrome panel assay with activity outcomes
# Conditions: recombinant CYP, pro-luciferin dealkylation, luminescence, p450-cyp3a4; series mostly up to 57.1 µM; activity, negative = inhibition: at the top concentration
# % is set by controls: 0 for no effect and ±100 for the full control effect.
# Chain of Cytochrome P450 3A4 (Homo sapiens) (P08684 whole entry, looked up): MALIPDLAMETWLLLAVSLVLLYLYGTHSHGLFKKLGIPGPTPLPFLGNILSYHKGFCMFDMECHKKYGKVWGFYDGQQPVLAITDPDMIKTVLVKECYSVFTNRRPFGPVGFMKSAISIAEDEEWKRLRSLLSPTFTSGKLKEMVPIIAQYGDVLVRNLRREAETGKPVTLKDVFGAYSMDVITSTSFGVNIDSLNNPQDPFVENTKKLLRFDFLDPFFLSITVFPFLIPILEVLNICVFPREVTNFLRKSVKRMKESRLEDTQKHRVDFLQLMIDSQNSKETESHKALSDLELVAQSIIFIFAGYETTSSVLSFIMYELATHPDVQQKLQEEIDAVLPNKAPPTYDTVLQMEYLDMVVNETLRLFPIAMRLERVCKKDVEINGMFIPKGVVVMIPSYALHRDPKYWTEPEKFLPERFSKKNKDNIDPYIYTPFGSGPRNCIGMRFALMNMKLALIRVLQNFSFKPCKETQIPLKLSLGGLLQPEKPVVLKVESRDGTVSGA
SMILES,"activity, negative = inhibition",AC50
O=C(c1cc(C(F)(F)F)cc(C(F)(F)F)c1)N1CCC2(CCN(Cc3ccccc3)CC2)CC1,6.76%,–
CN(C)c1ccc(-c2cncnc2Nc2ccc(F)cc2)cc1,–,0.794 µM (active)
CCOC(=O)N/N=C1/C[C@@H](O)[C@@H](O)[C@@H]2[C@@H]3C(=O)N(CC)C(=O)[C@H]3CC[C@@H]12,-14.4% [at 11.4 µM],–
COc1ccc(Oc2ncc3ncc(=O)n(Cc4cccs4)c3n2)cc1,–,3.16 µM (active)
Cc1ccsc1/C=C1/SC(=O)N(CC(=O)N2CCOCC2)C1=O,-0.702%,–
O=C(O)COc1ccc(-c2nccc(-c3cccs3)n2)cc1,-28.8%,–
CO[C@H]1COC(=O)C/C=C\[C@H](C)[C@@H](NS(=O)(=O)c2ccc(C)cc2)COC(=O)CCC[C@@H]1C,–,3.98 µM (active)
CCOC(=O)N1CCN(C(=O)c2ccc(NC(C)=O)cc2)CC1,-1.46% [at 2.29 µM],–
Cc1cc(N2CCOCC2)ncc1[N+](=O)[O-],8.16% [at 2.29 µM],–
O=C(O)CCC(=O)N1CCc2cc(S(=O)(=O)N3CCCCC3)ccc21,3.03%,–
Cc1noc(C)c1C(=O)N1CCC2(CCN(Cc3ccccc3)CC2)CC1,-9.16%,–
Cc1cccc(NC2=NC(=S)N(c3ccc(C(=O)O)cc3)C23CCCCC3)c1,10.4% [at 2.29 µM],–
CCCCn1c(SCC(=O)N2CCCC2)nc2c1c(=O)n(C)c(=O)n2C,–,17.8 µM (active)
Cc1ccc(OCC(=O)N2CCN(c3ccc([N+](=O)[O-])c(N4CCOCC4)c3)CC2)cc1,–,7.08 µM (active)
O=C(c1cc(-c2ccco2)on1)N1CCOCC1,-7.73%,–
CC(=O)OC[C@@H]1O[C@H](C/C=N\OC[C@@H](O)COCc2ccco2)C=C[C@@H]1OC(C)=O,-26.2% [at 11.4 µM],–
COc1ccc(NC(C)=O)cc1NC(=O)CN1CCN(CC(=O)Nc2ccccc2Cl)CC1,–,12.6 µM (active)
O=C(O)Cc1sc(-c2ccc(Cl)cc2)nc1-c1ccccc1,-0.953%,–
CCN1C(=O)CC(N2CCN(CC(=O)NC(C)C)CC2)C1=O (stereo not given),1.59%,–
O=C(O)c1ccc(Nc2ccnc3cc(Cl)ccc23)cc1O,-7.77% [at 11.4 µM],–
Cc1nn(C(C)C(=O)Nc2sc3c(c2C#N)CCCC3)c(C)c1[N+](=O)[O-] (stereo not given),–,15.8 µM (active)
Cc1ccc2nc(N/N=C/c3ccccc3C#N)nc(-c3ccccc3)c2c1,–,7.94 µM (active)
COC(=O)c1ccc(Oc2nc(N(C)C)nc(N3CCOCC3)n2)cc1,14.7% [at 11.4 µM],–
CN1CCN(c2nc(-c3ccccc3)cc(C(F)(F)F)n2)CC1,-3.68%,–

SMILES,"activity, negative = inhibition",AC50
Cc1noc(C)c1C(=O)N1CCC2(CCN(Cc3cc(C(F)(F)F)cc(C(F)(F)F)c3)CC2)CC1,-11.6%,–
O=C(NC[C@@H](O)CO)c1c(I)c(C(=O)NC[C@@H](O)CO)c(I)c(N(CCO)C(=O)CO)c1I,-4.08% [at 25.6 µM],–
COc1cccc(C2=NOC(C(=O)NCCN3CCOCC3)C2)c1 (stereo not given),-24.1%,–
C[C@@]1(C(=O)O)CCC[C@@H]1C(=O)O,-5.72% [at 11.4 µM],–
COc1ccc(CNc2cc(-c3cccnc3)ncn2)c(OC)c1,–,1.58 µM (active)
N#Cc1c(-c2ccccc2)nc2n(c1=O)CCS2,-1.65%,–
N#CCCn1c(=O)c(-c2ccc(Cl)cc2)nc2cnc(Oc3cccc(Cl)c3)nc21,-0.801%,–
Cc1cc(C(=O)NCc2ccccc2)no1,-13.3%,–
CC(C)CNC(=S)N1CCN(C)CC1,-5.69%,–
Cn1c(=O)c(C(=O)CN2CCOCC2)c(N)n(Cc2ccccc2)c1=O,-17.4%,–
CCn1c2ccccc2c2cc(NS(=O)(=O)c3ccccc3C)ccc21,–,1 µM (active)
Clc1ccc(CCNc2nc3ccccc3s2)cc1,–,15.8 µM (active)
CCN(CC(=O)Nc1ccc(N2CCOCC2)cc1)Cc1nc2ccccc2c(=O)[nH]1,-42.3%,–
CCOC(=O)N/N=C/c1ccc(F)cc1,2.36%,–
C=CCn1c(Cc2c[nH]c3ccccc23)nnc1SCC(=O)NCc1ccccc1,-3.87% [at 2.29 µM],–
Cc1ccc(CS(=O)(=O)CCC(=O)NCCCN2CCCC2=O)cc1,1.96%,–
CN(C)c1ncc2nc(-c3cccs3)c(=O)n(-c3ccccc3)c2n1,-3.28%,–
COc1cccc(/C=N/NC(=O)C(=O)NCc2cccnc2)c1,-8.44% [at 2.29 µM],–
COC(=O)c1ccc(Cl)c(NC(=O)c2ccc(-c3ccccc3)cc2)c1,0.213% [at 2.29 µM],–
COC(=O)c1ccccc1NC(=O)c1ccc(F)cc1,-21%,–
OC(CNCc1ccc(F)cc1)(c1ccc(F)cc1)c1ccc(F)cc1,–,2 µM (active)
CC1Cc2ccccc2N1C(=O)CN1C(=O)COc2ccccc21 (stereo not given),-6.97% [at 2.29 µM],–
COc1ccccc1CNc1ncncc1-c1ccc2c(c1)OCO2,–,0.2 µM (active)
O=C1c2ccccc2-c2ccc(NC(=O)[C@H]3CCCC[C@@H]3C(=O)O)cc21,-29% [at 11.4 µM],–

SMILES,"activity, negative = inhibition",AC50
Cc1ccc2nc(SCC(=O)c3ccc4c(c3)OCO4)[nH]c2c1,–,2.24 µM (active)
CNc1nc(-c2cccnc2)nc2ccccc12,–,6.31 µM (active)
CC(=O)NC1C(OCCOc2ccc(Cl)cc2Cl)OC(COC(C)=O)C(OC(C)=O)C1OC(C)=O (stereo not given),–,14.1 µM (active)
COc1cc(C2C(C(=O)OCCC#N)=C(C)NC3=C2S(=O)(=O)c2ccccc23)cc(OC)c1OC (stereo not given),–,5.01 µM (active)
CN1CCN(c2ncc3ncc(=O)n(CCC#N)c3n2)CC1,1.63%,–
COc1ccc(-c2cc(C(F)(F)F)nc(NC3CCCC3)n2)cc1OC,–,25.1 µM (active)
N#Cc1cccc(NC(=O)N2CC[C@@]3(CCCN(C(=O)c4cccc(F)c4)C3)C2)c1,–,10 µM (active)
O=S(=O)(O)c1cc(N=Nc2cccc3ccccc23)c(O)c2ncccc12,-5.6% [at 11.4 µM],–
Cc1ccc(C(=O)c2cn[nH]c2-c2cc(Cl)ccc2O)cc1,–,3.98 µM (active)
c1ccc(Nc2nc(-c3cccnc3)nc3ccccc23)cc1,–,12.6 µM (active)
CC(C)(C)c1ccc(O)c(CN(Cc2cc(C(C)(C)C)ccc2O)C2CCCCC2)c1,-3.22% [at 11.4 µM],–
O=S(=O)(c1cccc(-c2nnc(-c3ccc(Br)cc3)o2)c1)N1CCCCCC1,–,3.55 µM (active)
N=C(N)SCCc1ccncc1,4.88% [at 11.4 µM],–
COc1ccccc1-c1nccc(-n2ccnc2)n1,–,1.58 µM (active)
Cc1ccc(CCN2CC(C(=O)NC3CCCC3)CC2=O)cc1 (stereo not given),–,15.8 µM (active)
O=C(N/N=C/c1ccccn1)c1ccc(Br)o1,1.3%,–
CCOC(=O)c1ccc(NC(=O)C2(c3ccc(OC)cc3)CCOCC2)cc1,-2.41% [at 2.29 µM],–
CC(=O)Oc1cc(C(F)(F)F)ccc1C(=O)O,8.47% [at 25.6 µM],–
O=C(c1ccccc1)[C@@H]1O[C@H]1c1ccc(-c2ccccc2)cc1,-23.2%,–
CCC/C=C(\CCC)C(NC(=O)c1ccc(C(F)(F)F)cc1)c1ccccc1 (stereo not given),–,15.8 µM (active)
O=C(O)C/C(=C\c1ccco1)C(=O)O,-18.3% [at 11.4 µM],–
NCCC(=O)NCCc1cnc[nH]1,-7.06% [at 25.6 µM],–
N[C@@H](CSS(=O)(=O)O)C(=O)O,-15.1%,–
CCOC(=O)c1[nH]c(C)c(C(=O)OCC(=O)N2c3ccccc3CC2C)c1C (stereo not given),-26.3% [at 2.29 µM],–

SMILES,"activity, negative = inhibition",AC50
COC(=O)[C@@]1(Cc2ccc(F)cc2)[C@H]2c3cc(C(=O)N4CCCC4)n(Cc4ccccc4)c3C[C@H]2CN1C(=O)c1ccccc1,–,1 µM (active)
Oc1ccc(Cn2c(-c3ccc(O)cc3)nc3ccccc32)cc1,-21.1% [at 11.4 µM],–
Cc1ccc([C@@]2(C)CC/C(=N/N=C3\CC[C@](C)(c4ccc(C)c(C)c4)c4cc(C)c(C)cc43)c3cc(C)c(C)cc32)cc1C,-0.566% [at 11.4 µM],–
CS(=O)(=O)N1CCC2(CCN(c3cccc(-c4ccccc4)c3)CC2)CC1,-21.2%,–
NNC(=O)CCc1ccc2ccc3ccccc3c2c1,–,0.398 µM (active)
Cc1cccc(CNc2cc(-c3ccoc3)ncn2)c1,–,7.94 µM (active)
Cc1cc(C)c(S(=O)(=O)N2CCN(c3ccc([N+](=O)[O-])c(NCc4ccco4)c3)CC2)c(C)c1,–,7.08 µM (active)
Cc1ccc(S(=O)(=O)CCC(=O)Nc2nc3c(s2)CCCC3)cc1,–,8.91 µM (active)
CCOC(=O)N1CCC(NC(=O)CSCc2cnn(-c3ccccc3)c2-n2cccc2)CC1,–,12.6 µM (active)
O=C(Cc1c[nH]c2ccccc12)OCC(=O)c1ccccc1,–,22.4 µM (active)
Cc1ccc2nc(NC(=O)COC(=O)CSc3nc(C)cc(C)n3)sc2c1,21.9%,–
c1ccc(Cn2c(CN3CCCC3)nc3ccccc32)cc1,-12.3% [at 2.29 µM],–
O[C@@H](COc1cccc2ccccc12)CN1CCOCC1,-6.73% [at 11.4 µM],–
CN(C)c1ncc2nc(-c3cccs3)c(=O)n(C[C@H]3CCCO3)c2n1,–,25.1 µM (active)
COc1ccccc1CNc1ncnc2ccc(-c3ccc(C(=O)N(C)C)cc3)cc12,–,10 µM (active)
O=S(=O)(N/N=C\c1ccc2c(c1)OCO2)c1ccc(Cl)cc1,–,3.98 µM (active)
CCCCCCCCn1cc(C(C)=O)c(=O)[nH]c1=O,-12.5% [at 2.29 µM],–
CO[C@]1(NC(=O)Cc2cccs2)C(=O)N2C(C(=O)O)=C(COC(N)=O)CS[C@H]21,-15.5% [at 25.6 µM],–
Fc1ccc2c(c1)C(c1ccncc1)=NNC(c1ccc(Cl)cc1)=N2,–,1.78 µM (active)
O=C1CCCN1CC(CN1CCOCC1)Sc1nnnn1-c1ccccc1 (stereo not given),–,15.8 µM (active)
O=c1c(CCc2ccccc2)nc2cncnc2n1Cc1ccccc1Cl,–,15.8 µM (active)
C[C@@H]1/C=C\CC(=O)OC[C@H]2O[C@@H](C=C[C@@H]2O)[C@H](C)/C=C\CC(=O)OC[C@H]2O[C@H]1C=C[C@@H]2O,-21.3% [at 11.4 µM],–
C#CCCCO/N=C1/[C@H]2O[C@@H]2[C@@H](O)[C@H]2[C@H]1CCn1c(=O)n(C)c(=O)n12,-24.7% [at 11.4 µM],–
